AmpC inh detg – qHTS Inhibitors of AmpC Beta-Lactamase (assay with detergent). 370,000 tested, 0.041% active. Potency, µM (titrated, usually from 114 µM), usual class: inhibitors. P00811. AmpC hydrolysis of nitrocefin, absorbance 480 nm, 0.01% Triton; further: nearly all actives have a fitted effect of over 25% in size
Target sequence (P00811 whole entry, looked up): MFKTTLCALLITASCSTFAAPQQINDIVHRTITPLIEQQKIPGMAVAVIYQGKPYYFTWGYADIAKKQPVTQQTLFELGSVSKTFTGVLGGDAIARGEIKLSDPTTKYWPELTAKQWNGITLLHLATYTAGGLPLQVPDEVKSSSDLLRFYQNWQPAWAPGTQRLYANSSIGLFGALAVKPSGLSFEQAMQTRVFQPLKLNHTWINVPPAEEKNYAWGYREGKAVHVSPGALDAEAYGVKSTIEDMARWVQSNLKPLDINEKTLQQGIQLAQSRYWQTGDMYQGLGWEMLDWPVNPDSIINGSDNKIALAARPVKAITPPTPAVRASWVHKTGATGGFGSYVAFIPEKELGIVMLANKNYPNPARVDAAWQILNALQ
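20 mM phosphate pH 7.0 + 0.01% (detergent screen) or 0.0001% Triton X-100; 5.3 nM AmpC reagent; cpd preinc 15 min RT; nitrocefin (800 uM stock) to start; A480 q20 s × 4 min; Activity was normalised to no-enzyme and no-compound control wells.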
Pf growth 96h – Primary qHTS for delayed death inhibitors of the malarial parasite plastid, 96 hour incubation. P. falciparum luciferase reporter growth, 96 h. Potency, µM (doses to about 28.7 µM), actives largely listed as inhibitors. 320,000 tested, 6.9% active. AID 504834, 2011
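Two-generation exposure (96 h) targets delayed-death phenotype. Reporter parasites carrying integrated firefly luciferase, in red cells at 2% hematocrit and 0.05% parasitemia final, kept at 37 C, 5% CO2; luminescence loss indicates inhibition.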
Pf growth 48h – Primary qHTS for delayed death inhibitors of the malarial parasite plastid, 48 hour incubation; 310,000 tested, 5.9% active; P. falciparum luciferase growth in erythrocytes, 48 h; Potency, µM (doses to about 28.7 µM), actives largely listed as inhibitors
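Growth was read as firefly luciferase luminescence after a 48 h, 37 C, 5% CO2 exposure of compounds to reporter-bearing P. falciparum cultures (0.1% parasitemia, 2% hematocrit final) in Albumax-supplemented RPMI 1640.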
SARS PLP yeast – qHTS of Yeast-based Assay for SARS-CoV PLP; Potency, µM (series often up to 32.9 µM), hits mostly activators; 330,000 tested, 0.19% active; S. cerevisiae expressing SARS-CoV PLpro, growth rescue; calls by dose curve; further: nearly all actives have a fitted effect of over 55% in size
Sm TGR block – qHTS Assay for the Inhibitors of Schistosoma Mansoni Peroxiredoxins. Schistosoma mansoni thioredoxin glutathione reductase (TGR), Q962Y6. purified TGR, DTNB reduction, TNB absorbance 405 nm. Potency, µM (top dose mostly 114 µM), usual class: inhibitors. 360,000 tested, 3% active. AID 485364, 2010; further: nearly all actives have a fitted effect of over 60% in size
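TGR 20 nM + NADPH 100 uM (dispensed conc.), cpd preinc 15 min RT; start with NADPH (500 uM addition) then DTNB (15 mM addition). Kinetic TNB absorbance, 405 nm filter. Four-parameter Hill fit across titration.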
AmpC no deterg – qHTS Inhibitors of AmpC Beta-Lactamase (assay without detergent) | AmpC nitrocefin hydrolysis, absorbance 480 nm, 0.0001% Triton | P00811 | Potency, µM (highest dose often 57.1 µM), usual class: inhibitors | AID 485341, 2010 | 330,000 tested, 0.52% active; further: nearly all actives have a fitted effect of over 20% in size
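20 mM phosphate pH 7.0 + 0.01% (detergent screen) or 0.0001% Triton X-100; 5.3 nM AmpC reagent; cpd preinc 15 min RT; nitrocefin (800 uM stock) to start; A480 q20 s × 4 min; Activity was normalised to no-enzyme and no-compound control wells.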
Each line names hits and unclear results; the compound was inactive in the other large screens. Hits are enriched below; roughly 12% of the tested compounds scored in any of these assays. Unless noted, the call rests on the fitted dose curve; in most records, active means well fitted curve in the direction sought with a large enough effect; inconclusive means small, poorly fitted or top-dose-only effect, or another doubt; inactive means no such curve, though single readings can be large; an effect the other way counts as inactive or inconclusive.

COc1ccccc1CNC(=O)CSc1ccc(-c2sc(-c3ccccc3)nc2C)nn1	none (no result: Pf growth 96h, Pf growth 48h, SARS PLP yeast, AmpC no deterg)
O=C(O)/C=C/c1ccccc1Oc1ccc(Cl)cc1Cl	Pf growth 48h inconclusive
CSc1nnc(-c2ccc(O)cc2)n1C	Pf growth 96h inconclusive
Cc1ccc(-c2cc(C(=O)NCc3ccco3)c3ccccc3n2)s1	Sm TGR block 28µM
O=C(O)CC(Cc1ccc(Br)cc1)C(=O)Nc1ccccc1 (centres undefined)	Pf growth 96h inconclusive
COc1ccc([C@H]2CC(=O)C=C(c3ccccc3-c3ccccc3)C2)cc1	Pf growth 96h 13.1µM, Pf growth 48h inconclusive
CCC1=C(OC(=O)N(CC)CC)N2C(=O)OC(=NCc3ccccc3)[C@]2(C)[C@H]2C1=CC[C@H]1C(=O)N(CC)C(=O)[C@H]12	Pf growth 96h inconclusive, Pf growth 48h 12µM
Nc1nonc1-c1nc2ccccc2n1CC(=O)N/N=C/c1ccc(-c2ccccc2C(=O)O)o1	Sm TGR block 39.8µM
Oc1ccc(-c2nc3ccccc3s2)c(O)c1	none
COc1ccc(C2/C=C\CN(S(=O)(=O)c3cccc4cccnc34)CC(=O)N2Cc2ccc(F)cc2)cc1 (centres undefined)	Pf growth 96h 12µM, Pf growth 48h inconclusive
Cc1ccccc1-n1nc2c(c1NC(=O)c1c(-c3ccccc3Cl)noc1C)CSC2	Pf growth 96h inconclusive, Pf growth 48h 12µM
CCOc1ccc(C2OC(=O)Cc3cc(OC)c(OC)cc32)cc1 (centres undefined)	Pf growth 96h 1.17µM, Pf growth 48h inconclusive
COc1ccccc1NC(=O)CN(Cc1ccco1)C(=O)c1ccc(=O)[nH]c1	none
CCOC(=O)C1=C(C)NC2=C(C(=O)c3ccccc32)C1c1cccnc1 (centres undefined)	AmpC inh detg inconclusive
O=C1NC(=O)[C@]2(Cc3ccccc3N3CCN(c4ccccc4)CC32)C(=O)N1Cc1ccccc1 (some centres undefined)	Pf growth 96h 9.28µM, Pf growth 48h inconclusive, Sm TGR block inconclusive
N#Cc1ccc(OCC(=O)Nc2nc(-c3cccnc3)cs2)cc1	Pf growth 96h inconclusive, Pf growth 48h 12µM
Cc1ccccc1Nc1cc(=O)oc2ccccc12	Pf growth 96h 13µM (no result: Pf growth 48h)
CN(C)CCCN1C(=O)C(=O)/C(=C(/O)c2ccc3c(c2)OCCO3)C1c1ccco1 (centres undefined)	Pf growth 96h inconclusive
O=C(NCc1ccncc1)C1CCC(=O)N(CCc2ccc(Cl)cc2)C1 (centres undefined)	Pf growth 96h 9.3µM, Pf growth 48h inconclusive
OC(c1ccc(Cl)cc1Cl)C(Cc1cccnc1)n1cncn1 (centres undefined)	Pf growth 96h 13µM, Pf growth 48h inconclusive
COc1ccc(CC(=O)Nc2ccccc2N2CCCC2)cc1OC	Pf growth 48h inconclusive
CCc1cc(C(=O)OC)c(NC(=O)CN2CCN(C(=O)c3ccco3)CC2)s1	Pf growth 96h inconclusive, Pf growth 48h 1.7µM
CCCCn1c(=NC(=O)c2cccnc2)c(C#N)cc2c(=O)n3cccc(C)c3nc21	Pf growth 96h inconclusive (no result: Pf growth 48h)
COc1ccc(OC)c(CCNC(=O)c2cccc(NC(=O)C3=C(C)OCCS3)c2)c1	Pf growth 48h inconclusive
COc1ccc(OCC(=O)Nc2cccc(-c3nc4ccccc4[nH]3)c2)cc1	Pf growth 96h 12µM, Pf growth 48h inconclusive
O=c1[nH]c(=O)n(Cc2ccco2)c2c1C(C(F)(F)F)(C(F)(F)F)N=C(CCc1ccccc1)N2	AmpC inh detg inconclusive, Pf growth 96h 2.3µM, Pf growth 48h inconclusive
Cc1cccc(Cc2c(C)nc3c(C(=O)N4CCN(Cc5ccc6c(c5)OCO6)CC4)cnn3c2C)c1	Pf growth 96h inconclusive, Pf growth 48h inconclusive
CSCCC(NC(=O)C1CCCCC1)C(=O)Nc1ccc(F)c(Cl)c1 (centres undefined)	none (no result: Pf growth 96h, Pf growth 48h, SARS PLP yeast, AmpC no deterg)
CCOc1ccc(C=NNc2ccc(S(=O)(=O)Nc3ccccc3C(=O)O)cc2[N+](=O)[O-])cc1	AmpC no deterg 28.2µM (no result: AmpC inh detg, Pf growth 96h, Pf growth 48h, Sm TGR block)
O=C(/C=C\c1ccc2c(c1)OCO2)CC1(O)C(=O)Nc2ccccc21 (centres undefined)	none
C=CCn1c(C(c2ccccc2)c2ccccc2)n[nH]c1=S	Pf growth 96h 3.7µM
N=c1c(C(=O)NCc2ccco2)cc2c(=O)n3ccccc3nc2n1Cc1ccc(Cl)cc1	Pf growth 96h 2.33µM, Pf growth 48h 10.4µM
COc1ccc(NC2=C(c3ccc(OC)cc3)C(=O)c3ccccc32)cc1	Pf growth 96h inconclusive, Pf growth 48h 0.657µM
O=C1c2cc([N+](=O)[O-])cc3cc([N+](=O)[O-])cc(c23)C(=O)N1c1ccccn1	Sm TGR block 50.1µM
CCOc1ccc(NS(=O)(=O)c2ccc3c4c(cccc24)C(=O)N3)cc1	none (no result: Pf growth 96h, Pf growth 48h, SARS PLP yeast, AmpC no deterg)
CCN(Cc1nc2cc(Cl)ccc2c(=O)[nH]1)C(=O)c1ccc(C)c(NC(=O)c2ccco2)c1	Pf growth 96h 8.3µM, Pf growth 48h 9.3µM, Sm TGR block inconclusive
Cc1ccc(Cl)c(NC(=O)COC(=O)c2cc[n+]([O-])cc2)c1Cl	none (no result: AmpC inh detg, Pf growth 96h, Pf growth 48h, Sm TGR block)
Cc1ccc(O)c(C2=NNC(O)(C(F)(F)F)C2)c1 (centres undefined)	Pf growth 48h 13.1µM (no result: Pf growth 96h)
CC(c1ccccc1)N1CCn2c(nc3cc(NC(=O)c4cccs4)ccc32)C1 (centres undefined)	Pf growth 48h inconclusive, Sm TGR block inconclusive (no result: Pf growth 96h)
Cc1cccc(CN2CCC(C(N)=O)CC2)c1	Pf growth 96h inconclusive (no result: Pf growth 48h)
O=C(OCC(=O)N1CCc2ccccc21)c1c2c(nc3ccccc13)CCCCC2	AmpC inh detg inconclusive, Pf growth 48h 4.7µM
CC(c1nnnn1C(C)(C)C)N(Cc1cccnc1)Cc1ccccc1Cl (centres undefined)	Pf growth 48h 13µM (no result: Pf growth 96h)
O=C(O)CCCC(=O)Nc1ccccc1SCCS(=O)(=O)c1ccc(Cl)cc1	Sm TGR block 40µM
CCc1ccc(NC(=O)Nc2ccc3c(c2)CCC3)cc1	none
Cc1[nH]c2ccc(F)cc2c(=O)c1SC(F)(F)C(F)C(F)(F)F (centres undefined)	none (no result: Pf growth 48h)
COc1cc(C(CCN2CCCCC2)c2c(OC)cc(OC)c3c(-c4ccccc4)cc(=O)oc23)cc(OC)c1OC (centres undefined)	Pf growth 96h 5.86µM, Pf growth 48h 10.4µM, Sm TGR block 44.7µM
O=C(Nc1ccc(N2CCOCC2)c(Cl)c1)c1ccc([N+](=O)[O-])o1	Pf growth 48h 10µM (no result: Sm TGR block)
CCCCn1nc2cc(C(=O)NCc3ccc4c(c3)OCO4)ccc2c1OCC	Pf growth 96h inconclusive, Pf growth 48h inconclusive, AmpC no deterg 0.32µM
O=C(NNC(=O)c1cc(-c2ccccc2)n(-c2ccccc2)n1)c1cccc([N+](=O)[O-])c1	none
COc1ccc2c(c1)[C@H]1[C@H](CO2)[C@H](c2ccccc2)[C@]2(C)C(=O)N(CC3CCCO3)CC(=O)N12 (some centres undefined)	Pf growth 96h inconclusive, Pf growth 48h inconclusive

Compound activity: PubChem, National Center for Advancing Translational Sciences (NCATS)
